Test results reported in article PMC4552634, “A New Set of Chemical Starting Points with Plasmodium falciparum Transmission-Blocking Potential for Antimalarial Drug Discovery” (PLoS ONE, 2015).
Where two headings read alike, the source gives them in different places. In all, about 13,000 compounds went through this assay and about 3,200 (25%) showed an effect of 50% or more. Some of the results follow.

Tested on: P. falciparum stage V gametocytes
Design: BacTiter-Glo ATP luminescence viability of purified stage V gametocytes in 384-well plates, per cent inhibition versus DMSO
Conditions: 48 h, 5 µM, inhibitor

Question: With `CCN(CC)CCN(Cc1ccc(-c2ccc(C(F)(F)F)cc2)cc1)C(=O)Cn1c(SCc2ccc(F)cc2)cc(=O)c2ccccc21` [TCMDC-140791] as the molecule, how does the “% Inhibition” value read?
Answer: 99.53%

Question: With `CC(CN(C)C)C(=O)Nc1cccc(-c2ccc(-c3nc4ccccc4[nH]3)s2)c1` (stereo not shown) [TCMDC-137102] as the molecule, how does the “% Inhibition” value read?
Answer: -38.48%

Question: Which “% Inhibition” value does the source give for `O=S(=O)(NCCN1CCCC1)c1cccc(-c2ccccc2CNC2Cc3ccccc3C2)c1` [TCMDC-132212] here?
Answer: 102.4%

Question: Which “% Inhibition” value does the source give for `CN1CCCN(Cc2ccc(-c3ccc(NC(=O)c4cccc(Cl)c4)cc3)cc2)CC1` [TCMDC-132591] here?
Answer: 42.97%

Question: Which “% Inhibition” value does the source give for `COc1cc(NCC(CN)Cc2ccc3c(c2)OCO3)nc2ccccc12.Cl` (stereo not drawn) [TCMDC-140387] here?
Answer: 69.08%

Question: Which “% Inhibition” value does the source give for `COc1ccc(NC(=O)NC2CCN(c3ccnc4cc(Cl)ccc34)C2)cc1` (stereo not shown) [TCMDC-133647] here?
Answer: -25.5%

Question: `COc1ccccc1C1CN(CCNC(=O)c2ncc(C)[nH]2)Cc2ccccc2O1` (stereo not drawn) [TCMDC-124657] was tested. Which “% Inhibition” value did it give?
Answer: -1.409%

Question: For `COc1cc(-c2nc(-c3ccccc3)c(-c3ccc([N+](=O)[O-])cc3)[nH]2)cc(OC)c1O` [TCMDC-125529], which “% Inhibition” value is on record?
Answer: -60.07%

Question: Which “% Inhibition” value does the source give for `O=C(CCCC(=O)Nc1ccc(C2=NCCN2)cc1)Nc1ccc(C2=NCCN2)cc1` [TCMDC-138427] here?
Answer: -1.956%

Question: With `COc1cc(Nc2nccc(NCC(O)c3ccc(C(F)(F)F)cc3)n2)cc(OC)c1OC` (stereo not shown) [TCMDC-136589] as the molecule, how does the “% Inhibition” value read?
Answer: -6.814%

Question: `O=C(CN(c1cccc(C(F)(F)F)c1)S(=O)(=O)c1ccc(Cl)cc1)NCCC(c1ccccc1)c1ccccc1` [TCMDC-136712] was tested. Which “% Inhibition” value did it give?
Answer: 5.637%

Question: With `CC(Nc1ccc2c(c1)OCCO2)C(=O)Nc1cc(C(F)(F)F)ccc1N1CCOCC1` (stereo not drawn) [TCMDC-124859] as the molecule, how does the “% Inhibition” value read?
Answer: -69.42%

Question: With `CNCCNCc1cccc(-c2ccc(-c3nc4cc(C(F)(F)F)ccc4[nH]3)s2)c1.O=C(O)C(F)(F)F` [TCMDC-132830] as the molecule, how does the “% Inhibition” value read?
Answer: 50.68%

Question: Which “% Inhibition” value does the source give for `O=C(/C=C/c1ccc(Cl)c(Cl)c1)NCCCCCN1CCC(CCNC(=O)/C=C/c2ccc(Cl)c(Cl)c2)CC1` [TCMDC-139998] here?
Answer: 17.18%

Question: `CC(C(=O)N1CCCC1)N1CCN(C(c2ccccc2)c2ccccc2)CC1` (stereo not shown) [TCMDC-123562] was tested. Which “% Inhibition” value did it give?
Answer: 15.58%

Question: For `CN(C)c1ccc(C2c3nc[nH]c3CCN2C(=O)Nc2cccc([N+](=O)[O-])c2)cc1` (stereo not drawn) [TCMDC-141569], which “% Inhibition” value is on record?
Answer: 12.33%

Question: With `COc1ccc2nccc([C@@H](O)CN3CCC(NCc4cc5ccccc5[nH]c4=O)CC3)c2c1` [TCMDC-140759] as the molecule, how does the “% Inhibition” value read?
Answer: 15.99%

Question: With `Cc1cc(C(=O)OCC(N)=O)c(C)n1-c1ccc(F)cc1` [TCMDC-123812] as the molecule, how does the “% Inhibition” value read?
Answer: -34.47%

Question: Which “% Inhibition” value does the source give for `COc1ccc(CNc2ccnc3cc(OC)ccc23)cc1` [TCMDC-139267] here?
Answer: 1.914%

Question: `COc1ccc(Nc2ncc3c(-c4cccc(NC(=O)Cc5cccc(F)c5)c4)c[nH]c3n2)cc1OC` [TCMDC-135251] was tested. Which “% Inhibition” value did it give?
Answer: -27.44%

Question: With `COc1ccc(S(=O)(=O)NC2CCN(CCNC(=O)Nc3cc(C)nc4ccccc34)C2)cc1` (stereo not shown) [TCMDC-136141] as the molecule, how does the “% Inhibition” value read?
Answer: -35.07%

Question: `Cc1cc(N)c2cc(NC(=O)CCC(=O)Nc3ccc4nc(C)cc(N)c4c3)ccc2n1` [TCMDC-139503] was tested. Which “% Inhibition” value did it give?
Answer: 21.97%

Question: `Ic1cc(CNC2CCCCC2)ccc1OCc1cccc(COc2ccc(CNC3CCCCC3)cc2I)c1` [TCMDC-137261] was tested. Which “% Inhibition” value did it give?
Answer: 115.7%

Question: With `O=C(/C=C/c1ccc(Cl)c(Cl)c1)NCCCCCN1CCN(C(=O)Nc2ccc(Cl)c(C(F)(F)F)c2)CC1` [TCMDC-135735] as the molecule, how does the “% Inhibition” value read?
Answer: -27.61%

Question: For `CCc1ccc(C2CCN(CCCCNC(=O)c3ccc(-c4ccc(Cl)cc4)cc3)CC2)c(O)c1` [TCMDC-138548], which “% Inhibition” value is on record?
Answer: 18.22%

Question: How did the “% Inhibition” value turn out when `Cl.Nc1nc(Nc2ccc(Cl)cc2)nc2ccccc12` [TCMDC-124354] was run?
Answer: 6.388%

Question: With `CCN(CCCN1CCCCC1)c1cc(C)nc(Nc2ccc(C)c(C)c2)n1` [TCMDC-132440] as the molecule, how does the “% Inhibition” value read?
Answer: 22.96%

Question: With `O=[N+]([O-])c1cccc(NC(=S)N2CCCN(Cc3ccc(C(F)(F)F)cc3)CC2)c1` [TCMDC-141016] as the molecule, how does the “% Inhibition” value read?
Answer: 26.08%

Question: With `COc1cc2c(cc1C(F)(F)F)N(C(=O)Nc1cccc(-c3ccc(CN(C)C)cc3)c1)CC2` [TCMDC-139014] as the molecule, how does the “% Inhibition” value read?
Answer: 97.51%

Question: How did the “% Inhibition” value turn out when `N#Cc1cccc(C(=O)Nc2ccc(-c3cccc(CN4CCC(O)CC4)c3)cc2)c1` [TCMDC-132670] was run?
Answer: -58.6%

Question: For `Nc1c2c(nc3ccc(NC(=O)CCCc4ccccc4)cc13)CCCC2` [TCMDC-139057], which “% Inhibition” value is on record?
Answer: 98.45%

Question: Which “% Inhibition” value does the source give for `CCOc1cc(C(=O)NCCN(C(C)C)C(C)C)ccc1-c1nc2ccc(Cl)cc2[nH]1` [TCMDC-140910] here?
Answer: 18.37%

Question: `CCCCCN1CCC(NS(=O)(=O)c2cccc(C(=O)Nc3cccc(C(F)(F)F)c3)c2)C1` (stereo not shown) [TCMDC-132488] was tested. Which “% Inhibition” value did it give?
Answer: -38%

Question: For `CCc1cc(NCc2ccncc2)nc(Nc2ccc(F)cc2)n1` [TCMDC-134015], which “% Inhibition” value is on record?
Answer: 15.5%

Question: For `COc1ccc(Nc2ncc3c(-c4cccc(NC(=O)Cc5ccc(F)cc5)c4)c[nH]c3n2)cc1OC` [TCMDC-135252], which “% Inhibition” value is on record?
Answer: -55.08%

Question: For `Cc1nnsc1C(=O)Nc1cccc(-c2cccc(-c3nc4ccc(C(F)(F)F)cc4[nH]3)c2)c1` [TCMDC-137084], which “% Inhibition” value is on record?
Answer: -5.727%

Question: `CC(=O)Nc1ccc(OCCCCN(Cc2ccccc2C(F)(F)F)c2ccc(C#N)c(C(F)(F)F)c2)cc1` [TCMDC-132800] was tested. Which “% Inhibition” value did it give?
Answer: 12.39%

Question: `Cc1ccc2[nH]c(C3CCCNC3)c(-c3ccncc3)c2c1` (stereo not drawn) [TCMDC-134505] was tested. Which “% Inhibition” value did it give?
Answer: 76.33%

Question: How did the “% Inhibition” value turn out when `CN1CCC(Oc2cc(NC(=O)Nc3ccc(-c4ccncc4)c(C(F)(F)F)c3)ccc2Cl)CC1` [TCMDC-139223] was run?
Answer: -12.77%

Question: With `O=C(Cn1c(CCc2cccc(F)c2F)nc(=O)c2ccccc21)N(CCCN1CCCC1)Cc1ccc(-c2ccc(C(F)(F)F)cc2)cc1` [TCMDC-141055] as the molecule, how does the “% Inhibition” value read?
Answer: 113.5%

Question: Which “% Inhibition” value does the source give for `CC1CN(c2ccc(NC(=O)c3cccs3)cc2)CCN1Cc1cccc(F)c1` (stereo not drawn) [TCMDC-135008] here?
Answer: -22.55%

Question: How did the “% Inhibition” value turn out when `CCC[C@@H]([C@@H](CC1CCCCC1)C(=O)N[C@H](C(=O)Nc1nccs1)C(C)(C)SCCNC(=O)OCc1ccccn1)N(O)C=O` [TCMDC-137794] was run?
Answer: 19.2%

Question: Which “% Inhibition” value does the source give for `COc1ccc(CCN(C)CCOc2ccc(NC(=O)c3cccc4cc5ccccc5nc34)cc2)cc1OC` [TCMDC-132112] here?
Answer: -28.68%

Question: With `COc1ccc(NC(=O)CCNc2cc(C)nc(NCc3cccc(C)c3)n2)cc1` [TCMDC-134883] as the molecule, how does the “% Inhibition” value read?
Answer: 59.29%

Question: `COc1cc2nc(-c3ccc(Br)cc3)cc(N)c2cc1OC` [TCMDC-138933] was tested. Which “% Inhibition” value did it give?
Answer: 106.9%

Question: With `O=C(Nc1cccc(-c2cccc(-c3nc4ccccc4[nH]3)c2)c1)NC1CC1c1ccccc1` (stereo not shown) [TCMDC-133253] as the molecule, how does the “% Inhibition” value (% Inhibition) read?
Answer: -2.475%

Question: `CCNc1cc(C)nc(Nc2ccc(NS(=O)(=O)c3ccccc3)cc2)n1` [TCMDC-124954] was tested. Which “% Inhibition” value did it give?
Answer: -28.24%

Question: Which “% Inhibition” value does the source give for `Cc1cc(N2CCCC2)nc(Nc2ccc(NC(=O)c3ccccc3C)cc2)n1` [TCMDC-124711] here?
Answer: -8.542%

Question: For `Cc1ccc(C(C)C)c(Oc2cnc(NC(CO)c3ccccc3)nc2N)c1` (stereo not shown) [TCMDC-135558], which “% Inhibition” value is on record?
Answer: 13.9%

Question: `NC(N)=NN=Cc1ccc2c(c1)Cc1ccccc1-2` [TCMDC-137360] was tested. Which “% Inhibition” value did it give?
Answer: -2.51%

Question: With `Cc1noc(C)c1C(=O)N1CCc2cc3nccc(N4CCN5CCC[C@H]5C4)c3cc21` [TCMDC-140041] as the molecule, how does the “% Inhibition” value read?
Answer: -37.7%

Question: `CCOc1cc(C)ccc1C1CCN(CCCCNC(=O)c2coc(-c3ccc(Cl)cc3)c2)CC1` [TCMDC-138530] was tested. Which “% Inhibition” value did it give?
Answer: -52.9%

Question: `N#Cc1ccc2c(c1)CCN(CCC1CCC(NC(=O)/C=C/c3c[nH]c4ccc(F)cc34)CC1)CC2` (stereo not shown) [TCMDC-139667] was tested. Which “% Inhibition” value did it give?
Answer: -9.203%

Question: How did the “% Inhibition” value turn out when `COc1cc2c(cc1NC(=O)CN1CCN(C(=O)c3ccco3)CC1)oc1ccccc12` [TCMDC-123712] was run?
Answer: 37.25%

Question: `Cn1cncc1C(=O)Nc1ccc(-c2ccc(-c3nc4ccc(C(F)(F)F)cc4[nH]3)cc2)cc1` [TCMDC-137065] was tested. Which “% Inhibition” value did it give?
Answer: -63.66%

Question: For `O[C@@H](c1cc(C(F)(F)F)nc2c(C(F)(F)F)cccc12)[C@H]1CCCCN1` [TCMDC-124288], which “% Inhibition” value is on record?
Answer: 25.8%

Question: For `Cc1cccc2nc(-c3ccc(-c4ccc(CNCc5ccc(S(C)(=O)=O)cc5)cc4)cc3)[nH]c12.O=C(O)C(F)(F)F` [TCMDC-132905], which “% Inhibition” value is on record?
Answer: 55%

Question: With `COC(=O)c1cccc(NC(=O)NC2CCN(c3ccnc(Nc4ccc(F)cc4)n3)C2)c1` (stereo not shown) [TCMDC-133606] as the molecule, how does the “% Inhibition” value read?
Answer: -36.49%

Question: With `Nc1cc(-c2cccc(Cl)c2)nn1-c1ccnc2cc(Cl)ccc12` [TCMDC-134027] as the molecule, how does the “% Inhibition” value read?
Answer: -29.85%

Question: How did the “% Inhibition” value turn out when `O=C(Nc1cc(Cl)cc(Cl)c1)N[C@H]1CCN(CCCCCNC(=O)C2CC2c2ccc(Cl)c(Cl)c2)C1` (stereo partly drawn) [TCMDC-136273] was run?
Answer: 86.02%

Question: How did the “% Inhibition” value turn out when `CNC(=O)c1cnc(Nc2ccc(OCC(O)CN(C)C)cc2)nc1Nc1cccc(Br)c1` (stereo not shown) [TCMDC-141388] was run?
Answer: 25.03%

Question: With `Cc1ncc([N+](=O)[O-])n1CCOC(=O)NC(NCC1COc2ccccc2O1)C(Cl)(Cl)Cl` (stereo not shown) [TCMDC-125611] as the molecule, how does the “% Inhibition” value read?
Answer: 93.51%

Question: With `O=[N+]([O-])c1ccc(Oc2c(Cl)cc(S(=O)(=O)NC3CCC(CN4CCC(c5c[nH]c6ccccc56)CC4)CC3)cc2Cl)c(Cl)c1` (stereo not shown) [TCMDC-140165] as the molecule, how does the “% Inhibition” value read?
Answer: 62.46%

Question: For `CCC1CCCCN1S(=O)(=O)c1ccc(NC(=O)c2cc(C)on2)cc1` (stereo not shown) [TCMDC-124618], which “% Inhibition” value is on record?
Answer: -16.01%

Question: For `Cc1cccc(C)c1CNc1cccc(-c2nc(C)c(C)[nH]2)c1` [TCMDC-133434], which “% Inhibition” value is on record?
Answer: -88.3%

Question: For `O=C(Nc1cc(Cl)ccc1O)c1cc(-c2ccccc2O)no1` [TCMDC-125274], which “% Inhibition” value is on record?
Answer: -14.42%

Question: With `CCc1sc(-c2ccc(C(C)(C)C)cc2)nc1C(=O)NCCCN1CCCC1=O` [TCMDC-133692] as the molecule, how does the “% Inhibition” value read?
Answer: 75.07%
